Laboratory results as given in the supplement of paper PMC6555819.

Legend:
Experiment in all cases: PBM binding z-score (relative to random genomic background probes); higher = stronger binding; sequences stand for … in GC…GCGATTGACAGCGTAGAATGAAGG
[1] = tested on: FXR:RXRa (NR concentration 270 nM, RXRa partner concentration 90 nM)
Summary of the method: (§1)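 Each nuclear receptor dimer, without ligand, was incubated for 1 h on custom Agilent 4×180K protein-binding microarrays. Binding was detected with antibodies against each partner (one per run), and scanned fluorescence was regression-normalized. The binding z-scores are referenced to random human genomic background probes.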

[2] = tested on: LXRa:RXRa (NR concentration 270 nM, RXRa partner concentration 90 nM)
Summary of the method: as §1

[3] = tested on: LXRa homodimer (NR concentration 270 nM)
Summary of the method: as §1

[4] = tested on: LXRb:RXRa (NR concentration 270 nM, RXRa partner concentration 90 nM)
Summary of the method: as §1

[5] = tested on: LXRb homodimer (NR concentration 270 nM)
Summary of the method: as §1

[6] = tested on: PPARa:RXRa (NR concentration 270 nM, RXRa partner concentration 90 nM)
Summary of the method: as §1

[7] = tested on: PPARg:RXRa (NR concentration 180 nM, RXRa partner concentration 90 nM)
Summary of the method: as §1

[8] = tested on: PPARg:RXRa 270nM:90nM, anti-RXR (NR concentration 270 nM, RXRa partner concentration 90 nM)
Summary of the method: as §1

[9] = tested on: PPARg:RXRa 30nM:10nM, anti-RXR (NR concentration 30 nM, RXRa partner concentration 10 nM)
Summary of the method: as §1

[10] = tested on: PPARg:RXRa 90nM:30nM, anti-RXR (NR concentration 90 nM, RXRa partner concentration 30 nM)
Summary of the method: as §1

[11] = tested on: PPARg:RXRa DBDmut IVT, anti-RXR (DBD mutation: RXRa K156A/R161A, NR concentration 270 nM, RXRa partner concentration 90 nM)
Summary of the method: as §1

[12] = tested on: PPARg:RXRa IVT, anti-PPARg (NR concentration 270 nM, RXRa partner concentration 90 nM)
Summary of the method: as §1

[13] = tested on: PPARg DBDmut:RXRa IVT, anti-PPARg (DBD mutation: PPARg1 K132A/R137A, NR concentration 270 nM, RXRa partner concentration 90 nM)
Summary of the method: as §1

[14] = tested on: PPARg DBDmut IVT, anti-PPARg (DBD mutation: PPARg1 K132A/R137A, NR concentration 270 nM)
Summary of the method: as §1

[15] = tested on: PPARg homodimer (NR concentration 180 nM)
Summary of the method: as §1

[16] = tested on: PXR:RXRa (NR concentration 270 nM, RXRa partner concentration 90 nM)
Summary of the method: as §1

[17] = tested on: PXR homodimer (NR concentration 270 nM)
Summary of the method: as §1

[18] = tested on: RARa:RXR (NR concentration 270 nM, RXRa partner concentration 90 nM)
Summary of the method: as §1

[19] = tested on: RARa homodimer (NR concentration 270 nM)
Summary of the method: as §1

[20] = tested on: RARb:RXRa (NR concentration 270 nM, RXRa partner concentration 90 nM)
Summary of the method: as §1

Sequence	PBM binding z-score [1]	PBM binding z-score [2]	PBM binding z-score [3]	PBM binding z-score [4]	PBM binding z-score [5]	PBM binding z-score [6]	PBM binding z-score [7]	PBM binding z-score [8]	PBM binding z-score [9]	PBM binding z-score [10]	PBM binding z-score [11]	PBM binding z-score [12]	PBM binding z-score [13]	PBM binding z-score [14]	PBM binding z-score [15]	PBM binding z-score [16]	PBM binding z-score [17]	PBM binding z-score [18]	PBM binding z-score [19]	PBM binding z-score [20]
CCTAGTCGGTCAAGGTCACACACGCTATAGGTAC	4.93	4.51	2.64	3.94	1.16	4.61	4.76	4.67	2.13	3.88	4.58	5.27	0.742	0.895	3.81	4.4	1.97	4.9	2.62	4.51
AGTCAAAGTTCATTTAGGTAACGTAAGATATGCT	6.47	6.25	6.58	4.2	3.14	4.58		6.05	2.98	5.09	0.638	3.21	1.36	1.51	2.39	5.45	8.27	3.63	1.4	4.66
CCTATTAGTTGACCATAAGGGCAACCGCAGCTCG	1.1	0.581	0.369	0.306	0.642	0.449	0.36	0.368	-0.191	0.0579	0.361	0.808	0.402	0.299	0.816	0.705	1.05	0.896	1.78	1.54
CGTCCAAGGTCAAAGGTCAGTTAAGAGATGACGG	8.43	6.95	4.02	6.65	2.51	7.44	10.5	8.31	7.4	9.07	3.55	5.71	1.21	-0.205	3.01	6.49	1.86	8.28	1.38	6.2
CAAACAAGGTCAAGAGGTCAAAGTCCGCTTCCCG			7.29		2.87		8.71	8.05	6.08	7.7	5.59	6.52	1.74	1.24	8.18		5.91		4.23	
CCGAGTAGGTTATGGGGCATTCGGGCAACGGTGA	0.24	0.637	0.00114	0.528	-0.313	2.4	3.36	4.85	2.16	4.57	2.83	3.88	-0.19	-0.259	0.492	0.00674	-0.383	0.377	-0.149	1.1
CTTAGCAGGCCAGGGTCACTCAAGCATTTCGCTT	2.22	1.69	-0.276	2.19	-0.331	3.33	0.864	1.93	-0.113	1.06	1.45	1.72	-0.582	-0.865	0.785	2.67	-0.227	3.2	-0.241	2.81
CCTACTGGGCCAAAAAGATCATTGATGCCGATAA	-0.2	-0.313	-0.155	-0.481	-0.601	0.11	0.525	0.504	-0.0196	0.372	3.14	2.44	-0.679	-0.158	0.38	-0.395	-0.298	-0.562	0.184	-0.239
CCTTACGGGTTACTGACAGGTTATAGCATTTGGA	0.701	2.51	0.282	1.34	-0.567	1.78	0.373	1.24	0.114	0.535	1.04	0.57	-0.172	-0.367	1.21	0.825	0.22	1.51	0.545	0.924
TGGATGAGGTTAAAGATCAGGGAACGTGGCGTCG	3.69	2.74	0.085	2.45	1.54	4.13	3.75	4.84	3.49	4.98	0.289	1.92	1.51	0.255	1.99	2.71	1.07	3.96	0.62	2.37
TCATATAGGTAACACAGGTGAAAGTCGGCATCTA	1.43	1.43	0.437	1.22	0.437	2.4	2.36	3.3	4.15	3.83	4.65	4.09	0.968	1.6	1.38	1.15	0.735	1.5	1.19	1
CGTCCAAGGTCAAAGGTGAGTGAAGAGATGACGG	7.3	5.66	0.771	4.65	1.11	6.66	8.58	7.77	5.88	7.38	4.29	5.13	0.48	-0.248	2.01	5.5	1.01	7.17	1.07	5.55
CAGCCAAGGTCAGGGCCAGTATAGGAGGAACGTT	5.13	3.08	-0.277	2.25	-0.506	4.22	2.73	2.77	0.584	1.61	1.56	2.1	-0.336	-0.871	2.33	2.13	0.199	3.09	0.299	4.73
CCAGACAGGTGAGAAGGTAACACAGCCTCGATTA	0.191	0.2	0.0952	0.413	-0.0709	1.1	0.941	0.656	0.112	0.637	1	0.723	-0.672	-0.419	0.988	-0.0224	0.73	0.409	0.978	0.799
ATCGACAGGTCGAAGGTGAGTATACCCACCCGAA	0.612	0.709	-0.323	0.59	-0.341	2.27	2.57	2.71	1.04	2.75	-0.979	1.09	0.369	-0.333	0.63	0.914	-0.44	1.5	-0.439	1.64
GGAACGAGGGCAAGTGGATAGCAGAGTTTGATGG	0.68	0.618	-0.0905	0.0624	-0.475	1.36	1.21	1.21	-0.127	0.598	3.83	2.95	0.27	0.066	0.34	0.612	0.421	0.505	-0.0317	2.65
GATACAGGGTAAGCTAGAGGCCAGAGTATGGAAA	-0.252	-0.448	-0.407	-0.76	-1.15	-0.293	0.319	-0.0379	-0.0812	-0.0554	0.227	0.424	-0.118	-0.173	-0.435	-0.38	-0.17	-0.0414	-0.543	0.634
TCATATAGGTAAAAGGTGAAAGTGGGTGTGGTAA	2.2	2.19	0.716	2.45	0.97	5.49	9.05	8.74	8.47	9.1	5.36	5.24	0.898	1.26	2.63	2.31	1.28	3.5	2.39	2.22
AGAATGAGGTTACCAAAGATCAGGGCAACGCTTG	2.12	6.55	-0.189	3.11	-0.372	3.61	3.06	3.12	1.15	2.34	3.79	3.77	0.564	0.291	0.848	1.81	-0.116	2.47	-0.187	2.43
CCTACTGGGCCACGAAAGGTCATAGATTCAGTGA	3.74	5.02	4.02	4.2	0.194	4.78	4.68	4.98	2.28	4.2	5.75	6.04	0.35	1.08	3.16	4.97	0.915	5.39	0.471	4.03
ACAGACAGGTGAGTGTAGGTAACTCAGCTGGACG	0.257	-0.0272	-0.446	-0.538	-0.878	0.215	0.458	0.248	-0.279	-0.0696	0.831	1.24	-0.529	-0.0544	0.128	-0.121	0.0184	0.216	0.676	0.392
CCGAGTAGGTCATGGGGCATTCAGGCAACGGTGA	4.82	3.04	0.422	2.42	-0.503	4.92	8.14	7.29	6.6	7.69	5.78	6.73	0.331	-0.486	2.5	2.15	-0.103	3.58	0.815	3.78
CAAACAAGGTCAAGGTCAAAGTCGGTTTGTGCCA			4.84		2.25	6.38	7.93	7.31	4.7	6.55	5.99	6.6	3.37	1.15	4.82		3	6.86	2.95	
CCTAGTTTGTCAAGGTCACACACGCTATAGGTAC	4.49	4.38	3.27	3.87	1.42	4.14	2.44	2.78	0.971	1.93	1.6	2.96	1.92	1.48	4.48	4.71	5.83	4.57	2.66	4.18
CCTTACGGGTCACTCCAGGTTATAGTATCGGAGT	4.76	7.84	2.33	5.52	0.0567	4.62	3.5	3.93	1.33	2.85	2.7	3.52	0.75	0.31	1.56	4.94	0.228	3.64	0.304	3.8
CCTTACGGGTCACCCCAGGTTATAGCATCGGAGT	5.74	6.63	1.25	4.43	-0.027	5.01	4.23	4.51	1.22	3.1	1.58	3.6	0.299	-0.0802	2.12	5.4	0.158	4.43	0.572	3.79
GCTTGTAGATCAAGGTTAAGATAGACTAAGCTAA	0.296	1.56	-0.0877	0.529	-0.803	1.66	1.17	2.1	0.465	1.81	1.44	1.14	0.0148	-0.396	0.519	0.536	0.00293	0.825	-0.522	0.938
